Laboratory results from PubChem BioAssay AID1159580 (chemical genetic matrix, 2015).
The whole screen tested about 5,500 compounds, of which about 2,000 (36%) were called active. Inconclusive results (about 18%) are left out. Cut-off read from the data, not from the text of the source: active = normalized growth mostly below about 0.91 (no sharp cut-off); inconclusive = no clear call, values can overlap the other calls; inactive = mostly above about 0.92. Some of the results follow.

Test: chemical genetic growth profiling, strain panel (AID 1159580);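 note: tested at 20 µM; growth read once vehicle control cultures reached saturation at 30 °C; 1 = growth at the plate median or of vehicle wells; lower values mean less growth of the strain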
Details: growth OD

Measured: normalized growth

C#C[C@]1(O)CCC2C3CCC4=C(CCC(=O)C4)C3CC[C@@]21C (some centres undefined)
inactive: S. cerevisiae deletion strains, locus YJR075W, strain HOC1, active compounds read low 1.02 | S. cerevisiae deletion strains, locus YKL009W, strain mrt4, active compounds read low 0.974 | S. cerevisiae deletion strains, locus YKL068W, active compounds read low 1.01 | S. cerevisiae deletion strains, locus YKL085W, strain MDH1 (second series), active compounds read low 1.01 | S. cerevisiae deletion strains, locus YKL085W, strain MDH1, active compounds read low 1.01 | S. cerevisiae deletion strains, locus YKL160W, strain elf1, active compounds read low 0.998 | S. cerevisiae deletion strains, locus YKL190W, strain CNB1, active compounds read low 1.04 | S. cerevisiae deletion strains, locus YKR001C, strain vps1, active compounds read low 1.01 | S. cerevisiae deletion strains, locus YKR026C, strain gcn3, active compounds read low 0.986 | S. cerevisiae deletion strains, locus YKR091W, strain srl3, active compounds read low 0.982 | S. cerevisiae deletion strains, locus YLL001W, strain dnm1, active compounds read low 1 | S. cerevisiae deletion strains, locus YLL026W, active compounds read low 0.994 | S. cerevisiae deletion strains, locus YLL041C, strain sdh2, active compounds read low 0.977 | S. cerevisiae deletion strains, locus YLR027C, strain aat2, active compounds read low 0.983 | S. cerevisiae deletion strains, locus YLR039C, strain RIC1, active compounds read low 0.911 | S. cerevisiae deletion strains, locus YLR058C, strain SHM2, active compounds read low 1.01 | S. cerevisiae deletion strains, locus YLR102C, strain apc9, active compounds read low 1.01 | S. cerevisiae deletion strains, locus YLR113W, strain HOG1, active compounds read low 0.852 | S. cerevisiae deletion strains, locus YLR221C, strain rsa3, active compounds read low 0.96 | S. cerevisiae deletion strains, locus YLR258W, strain gsy2, active compounds read low 0.973 | S. cerevisiae deletion strains, locus YLR262C, strain YPT6, active compounds read low 0.868 | S. cerevisiae deletion strains, locus YLR268W, strain sec22, active compounds read low 0.959 | S. cerevisiae deletion strains, locus YLR320W, strain mms22, active compounds read low 0.963 | S. cerevisiae deletion strains, locus YLR330W, strain CHS5, active compounds read low 1.02 | S. cerevisiae deletion strains, locus YLR342W, strain FKS1 (second series), active compounds read low 0.953 | S. cerevisiae deletion strains, locus YLR342W, strain FKS1, active compounds read low 0.968 | S. cerevisiae deletion strains, locus YLR357W, strain rsc2, active compounds read low 1.03 | S. cerevisiae deletion strains, locus YLR370C, strain arc18, active compounds read low 0.97 | S. cerevisiae deletion strains, locus YLR371W, strain rom2, active compounds read low 1 | S. cerevisiae deletion strains, locus YLR384C, strain iki3, active compounds read low 0.974 | S. cerevisiae deletion strains, locus YLR418C, strain cdc73, active compounds read low 0.961 | S. cerevisiae deletion strains, locus YML016C, strain PPZ1, active compounds read low 1.01 | S. cerevisiae deletion strains, locus YML032C, strain rad52, active compounds read low 0.975 | S. cerevisiae deletion strains, locus YML120C, strain ndi1, active compounds read low 0.97 | S. cerevisiae deletion strains, locus YML124C, strain tub3, active compounds read low 1.01 | S. cerevisiae deletion strains, locus YMR058W, strain fet3, active compounds read low 0.963 | S. cerevisiae deletion strains, locus YMR078C, strain ctf18, active compounds read low 1 | S. cerevisiae deletion strains, locus YMR125W, strain sto1, active compounds read low 1.01 | S. cerevisiae deletion strains, locus YMR129W, active compounds read low 0.972 | S. cerevisiae deletion strains, locus YMR205C, strain PFK2, active compounds read low 0.978 | S. cerevisiae deletion strains, locus YMR223W, strain ubp8, active compounds read low 1.01 | S. cerevisiae deletion strains, locus YMR231W, strain pep5, active compounds read low 0.981 | S. cerevisiae deletion strains, locus YMR307W, strain GAS1, active compounds read low 0.989 | S. cerevisiae deletion strains, locus YNL067W, strain RPL9B, active compounds read low 1.02 | S. cerevisiae deletion strains, locus YNL071W, strain lat1, active compounds read low 0.963 | S. cerevisiae deletion strains, locus YNL128W, strain TEP1, active compounds read low 1.03 | S. cerevisiae deletion strains, locus YNL153C, strain GIM3, active compounds read low 1.03 | S. cerevisiae deletion strains, locus YNL183C, strain NPR1, active compounds read low 0.919 | S. cerevisiae deletion strains, locus YNL209W, strain ssb2, active compounds read low 0.989 | S. cerevisiae deletion strains, locus YNL233W, strain BNI4, active compounds read low 0.998 | S. cerevisiae deletion strains, locus YNL248C, strain rpa49, active compounds read low 0.96 | S. cerevisiae deletion strains, locus YNL250W, strain rad50, active compounds read low 0.992 | S. cerevisiae deletion strains, locus YNL271C, strain bni1, active compounds read low 0.991 | S. cerevisiae deletion strains, locus YNL298W, strain CLA4, active compounds read low 0.986 | S. cerevisiae deletion strains, locus YNL307C, strain MCK1, active compounds read low 0.99 | S. cerevisiae deletion strains, locus YNL322C, strain KRE1 (second series), active compounds read low 0.97 | S. cerevisiae deletion strains, locus YNR049C, strain mso1, active compounds read low 0.982 | S. cerevisiae deletion strains, locus YNR052C, strain pop2, active compounds read low 0.992 | S. cerevisiae deletion strains, locus YOL006C, strain TOP1, active compounds read low 0.931 | S. cerevisiae deletion strains, locus YOL012C, strain htz1 1.9 | S. cerevisiae deletion strains, locus YOL147C, strain pex11, active compounds read low 1.01 | S. cerevisiae deletion strains, locus YOR001W, strain rrp6, active compounds read low 0.936 | S. cerevisiae deletion strains, locus YOR061W, strain CKA2, active compounds read low 1 | S. cerevisiae deletion strains, locus YOR069W, strain VPS5, active compounds read low 1.02 | S. cerevisiae deletion strains, locus YOR070C, strain gyp1, active compounds read low 1 | S. cerevisiae deletion strains, locus YOR080W, strain dia2, active compounds read low 0.999 | S. cerevisiae deletion strains, locus YOR083W, strain WHI5, active compounds read low 0.985 | S. cerevisiae deletion strains, locus YOR106W, strain vam3, active compounds read low 0.991 | S. cerevisiae deletion strains, locus YOR136W, strain idh2, active compounds read low 1 | S. cerevisiae deletion strains, locus YOR144C, strain elg1, active compounds read low 1 | S. cerevisiae deletion strains, locus YOR184W, strain ser1, active compounds read low 0.898 | S. cerevisiae deletion strains, locus YOR231W, strain MKK1, active compounds read low 0.919 | S. cerevisiae deletion strains, locus YOR265W, strain rbl2, active compounds read low 0.987 | S. cerevisiae deletion strains, locus YOR270C, strain vph1, active compounds read low 0.955 | S. cerevisiae deletion strains, locus YOR290C, strain snf2, active compounds read low 0.932 | S. cerevisiae deletion strains, locus YOR316C, strain cot1, active compounds read low 1 | S. cerevisiae deletion strains, locus YPL051W, strain arl3, active compounds read low 0.983 | S. cerevisiae deletion strains, locus YPL078C, strain atp4, active compounds read low 0.93 | S. cerevisiae deletion strains, locus YPL106C, strain sse1, active compounds read low 1.03 | S. cerevisiae deletion strains, locus YPL240C, strain hsp82, active compounds read low 0.981 | S. cerevisiae deletion strains, locus YPL241C, strain CIN2, active compounds read low 1.02 | S. cerevisiae deletion strains, locus YPL256C, strain CLN2, active compounds read low 0.838 | S. cerevisiae deletion strains, locus YPR119W, strain clb2, active compounds read low 1 | S. cerevisiae deletion strains, locus YPR141C, strain kar3, active compounds read low 1.01 | S. cerevisiae deletion strains, locus YPR163C, strain tif3, active compounds read low 1.02 | S. cerevisiae deletion strains, locus YPR167C, strain met16, active compounds read low 1 | S. cerevisiae deletion strains, strain wtn01, active compounds read low 0.996 | S. cerevisiae strains, strain wild type, active compounds read low 1.03
active: S. cerevisiae deletion strains, locus YLR262C, strain YPT6 (second series), active compounds read low 0.825
